Measured values published in PubChem BioAssay (NCATS).
Results filed as inconclusive are left out. Calls of active or inactive are those of the source. The call rests on the fitted dose curve; in most records, active means well fitted inhibition curve with a large enough effect; inconclusive means small, poorly fitted or top-dose-only effect; inactive means no such curve, though single readings can be large or run the other way.

Test system: Zika virus NS2B-NS3 protease (linked construct)
Assay: Primary screen NINDS Rhodamine qHTS for Zika virus inhibitors (AID 1347160); further: nearly all actives have a fitted effect of over 55% in size
Conditions: purified NS2B-NS3 protease, Rhodamine110 substrate fluorescence; series mostly up to 57.1 µM; activity change, negative = inhibition: at the top concentration
How it was run: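 Purified NS2B-NS3 protease with the NS2B hydrophilic domain joined by a flexible linker (25 nM) in 10 mM Tris-HCl pH 8.0, 0.01% Tween 20, preincubated 15 min at RT with compound; Rhodamine110 peptide substrate 1.5 µM; fluorescence change over 15 min; 4-parameter Hill fit.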
On the % scale 0 is the no-effect control and ±100 the full control effect; potency means the concentration at half of the fitted maximal effect.

SMILES	activity change, negative = inhibition	outcome	Potency
CCC(C)/C=C(C)/C=C/C1=CC2=CC(=O)C3(C)OC(C)(O)C(C(=O)OC)C3C2=CO1 (configuration not stated)	-22.1% [at 33.1 µM] (inactive)		
Cc1c(NC(=O)c2cc3c(s2)CCCC3)cccc1-c1cn(C)c(=O)c(Nc2ccc(C3C(=O)N(C)CCN3C)cc2)n1 (configuration not stated)	-5.49% (inactive)		
COc1cc(CCC2=NN=C(NC(=O)c3ccc(N4C[C@@H](C)N[C@@H](C)C4)cc3)C2)cc(OC)c1	76.1% (inactive)		
NS(=O)(=O)Nc1ncnc(OCCOc2ncc(Br)cn2)c1-c1ccc(Br)cc1	35% (inactive)		
O=C(Nc1ccc(N2C(=O)[C@@H]3[C@H](C2=O)[C@@H]2C=C[C@H]3C2)c(Cl)c1)c1ccccn1		inactive	
CC(NC(=O)Cc1cc(F)cc(F)c1)C(=O)NC1C(=O)N(C)c2ccccc2-c2ccccc21 (configuration not stated)	109% (inactive)		
CC(=O)c1c(C)cc2cccc(O)c2c1O[C@@H]1O[C@H](CO)[C@@H](O)[C@H](O)[C@H]1O		inactive [at 33.1 µM]	
CC(C)C[C@@H](N)C(=O)N[C@H]1C(=O)N[C@@H](CC(N)=O)C(=O)N[C@H]2C(=O)N[C@H]3C(=O)N[C@H](C(=O)N[C@H](C(=O)O)c4cc(O)cc(O)c4-c4cc3ccc4O)[C@H](O)c3ccc(c(Cl)c3)Oc3cc2cc(c3O[C@@H]2O[C@H](CO)[C@@H](O)[C@H](O)[C@H]2O[C@H]2C[C@](C)(N)[C@H](O)[C@H](C)O2)Oc2ccc(cc2Cl)[C@H]1O	-3.66% [at 33.1 µM] (inactive)		
O=C(Nc1nnc(-c2ccc3c(c2)OCCO3)o1)C1CCCCC1	43.4% (inactive)		
C/C=C(\C)[C@@H]1C(C)=C[C@@H]2[C@H]([C@@H]1/C=C/C=C/C(=O)O)[C@@H](C)CC[C@@H]2O	-25.7% [at 33.1 µM] (inactive)		
C=C1C(=O)O[C@@H]2/C=C(\CO)CC/C=C(/C=O)C[C@H](O)[C@@H]12	5.36% (inactive)		
CCC(CC)(NC(=O)C(C)C)C(=O)N[C@@H](CCCN=C(N)N)C(=O)NC1(C(=O)NC(c2ccc(F)cc2)c2ccc(F)cc2)CCCC1	34.2% (inactive)		
Cc1cc(C)c(S(=O)(=O)n2cc(C)cc2C)c(C)c1	14.8% (inactive)		
O=C1COc2nccc(-c3ccccc3F)c2CN1Cc1cc(C(F)(F)F)cc(C(F)(F)F)c1	-18.5% (inactive)		
COc1ccc(CCO[C@@H]2O[C@H](CO[C@H]3OC[C@](O)(CO)[C@H]3O)[C@@H](OC(=O)/C=C/c3ccc(O)c(O)c3)[C@H](O[C@@H]3O[C@@H](C)[C@H](O)[C@@H](O)[C@H]3O)[C@H]2O)cc1OC	-4.09% [at 15.1 µM] (inactive)		
CC12CCC(OC3OC(CO)C(O)C(O)C3OC3OC(CO)C(O)C(O)C3O)CC1CCC1C2CCC2(C)/C(=C3/COC(=O)C3)CCC12O (configuration not stated)	0.347% [at 15.1 µM] (inactive)		

SMILES	activity change, negative = inhibition	outcome	Potency
C[C@@H](O[C@H]1OCCN(Cc2nn(P(=O)(O)O)c(=O)[nH]2)[C@H]1c1ccc(F)cc1)c1cc(C(F)(F)F)cc(C(F)(F)F)c1	-1.33% [at 33.1 µM] (inactive)		
Cc1cccc(C#Cc2cc(F)cc(C#N)c2)n1	72.4% (inactive)		
CC(=O)OC1[C@H]2[C@@H](C[C@@H](C)[C@@H]3C=CC(=O)[C@@]13C)OC(=O)[C@@H]2C (some centres not stated)	9.48% (inactive)		
COc1cc(C(=O)NC(=S)Nc2cccc(NC(=O)c3ccccc3)c2)cc(OC)c1OC	32.1% (inactive)		
CC(=O)OC[C@]12[C@H](OC(C)=O)C(=O)[C@@H]3[C@@H](O)[C@@]14O[C@@]3(C)COC(=O)c1cccnc1[C@@H](C)[C@H](C)C(=O)O[C@@H]([C@H](O)[C@@H]2OC(C)=O)[C@]4(C)O	-4.36% [at 15.1 µM] (inactive)		
C=C1[C@H]2CC[C@H](C(=O)O)[C@@]23CC[C@H](C3)C1(C)C	-4.33% (inactive)		
CC#C[C@@H](CC(=O)O)c1ccc(OCc2cccc(-c3ccc(C(F)(F)F)cc3)c2)cc1			1580 nM (active)
O=C(NS(=O)(=O)c1ccc(Br)s1)c1ccc(Cl)cc1Cl	-17.3% (inactive)		
CC(C)C[C@H](C(=O)O)c1cc(-c2ccc(C(F)(F)F)cc2)cc(-c2ccc(C(F)(F)F)cc2)c1			3550 nM (active)
C/C=C(\C)C(=O)OC1C(C)C2(O)C(C=C(CO)CC3(O)C(=O)C(C)=CC32)C2C(C)(C)C12OC(C)=O (configuration not stated)	-11.7% [at 33.1 µM] (inactive)		
C#CCOc1ccc2c(c1)c(-c1ccc(C(C)C)cc1)nc(=O)n2C(C)C	-12.3% (inactive)		
C=C1CCN([C@H](C)[C@](O)(Cn2cncn2)c2ccc(F)cc2F)CC1	23.8% (inactive)		
O=S(=O)(NCc1ccccn1)c1ccc(Br)c2ccccc12	21.6% (inactive)		
Cc1cnn(-c2ccccc2)c1NC(=O)COCc1ccccc1		inactive	
C=C1C(=O)OC2/C=C(\CO)CC/C=C(\C=O)C(O)C(OC(=O)C(C)CC)C12 (configuration not stated)	-7.54% [at 33.1 µM] (inactive)		
COC(=O)N1CCC(n2ncc3c(N4CCOCC4)nc(-c4ccc(NC(=O)NC5CC5)cc4)nc32)CC1	11.5% (inactive)		
